Source: PubChem
Compounds with a hit are over-represented: about 2.8% of the library has one in this group of screens.
FXN GAA850 act: frataxin GAA850 promoter activation; 0.56% of 360,000 active; activation, % at 6 µM; HEK293 lucGAA850 FXN promoter luciferase reporter, 24 h; percent of 10 µM SAHA response;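 active = activation above the average of all compounds screened plus 3 SD, cutoff fixed separately per campaign, cut at about 7.5% in these data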;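 note: 0% = DMSO wells and 100% = 10 µM SAHA wells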
Wnt act: activators of Wnt/beta-catenin signaling | activation, % at 9.35 µM | 1.2% of 300,000 active | Wnt/beta-catenin reporter cell assay, activator, plate reader; in the data active = activation above about 30%, passing the limit was not always enough; inconclusive = no clear call, values can overlap the other calls;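 note: 0% = neutral control wells and 100% = positive control wells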
MITF act: increases MITF-driven TRPM1 promoter luciferase signal; SK-MEL-5 TRPM1-promoter luciferase, 24 h; % of positive control, neutral wells = 0; activation, % at 12.5 µM; 0.75% of 300,000 active;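 active = mean activation of at least 80% with every replicate also reaching 80%; inconclusive = mean reaches 80% but some replicate falls short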;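 note: 0% = neutral control wells and 100% = parthenolide positive control wells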
esBAF inh: inhibitors of esBAF chromatin remodeling in mouse ES cells. Bmi1-luciferase knock-in reporter, 24 h; 100% = twice the neutral-well signal. reporter increase, % at 12.5 µM. 2% of 350,000 active; in the data active = activation above about 40%; inconclusive = no clear call, values can overlap the other calls;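 note: 0% = median of the plate's neutral control wells and 100% = double that signal; a rise in the Bmi1 reporter signal indicates esBAF inhibition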
* hit, by the source's call; ? = inconclusive; . = not tested or not shown.

SMILES	FXN GAA850 act	Wnt act	MITF act	esBAF inh
O=C(NC1CCCCC1)c1cc(-c2ccc(F)cc2)on1	4.5	-2.6	.	59.4*
O=C(/C=C/c1ccc(Cl)c([N+](=O)[O-])c1)Nc1cccnc1	0.5	-0.2	20.3	53.3*
CCC(=O)N1[C@H](C(=O)NC2CCC2)[C@@H](CO)[C@@H]2Cn3c(ccc(C4=CCCCC4)c3=O)[C@@H]21	.	.	.	-5.0
O=C(Nc1nnc(-c2ccccc2F)s1)c1cccnc1	2.1	-4.4	48.0	59.7*
CCC(C)(C)C1CCc2[nH]nc(C(=O)NN)c2C1 (centres undefined)	0.1	-5.0	.	.
COc1ccccc1-c1ccc(Nc2cccc(C(F)(F)F)c2)nn1	-0.1	.	20.7	45.5*
N#C[C@@H]1[C@@H](c2ccc(-c3ccncc3)cc2)[C@@H](CO)N1C(=O)C1CCOCC1	.	.	.	-2.6
CN(C)C(CNC(=O)c1cccc(OC(F)F)c1)c1ccco1 (centres undefined)	0.1	5.5	8.4	45.2*
C[C@@H]1CN([C@H](C)CO)C(=O)c2cc(NC(=O)NC3CCCCC3)ccc2O[C@H]1CN(C)S(=O)(=O)c1cccs1	.	.	.	4.3
CCC(Oc1ccccc1)C(=O)Nc1nc2ccccc2[nH]1 (centres undefined)	-0.7	6.6	41.2	52.9*
c1ccc(SCc2nc(-c3ccccn3)no2)cc1	5.5	.	82.6*	25.6
CC(=O)c1ccc(N2CCN(C(=O)c3ccc(Cn4c(=S)[nH]c5ccc(N6CCOCC6)cc5c4=O)cc3)CC2)cc1	0.7	3.9	13.8	60.5*
Cc1cc(/C=C(\C#N)C(=O)NCC2CCCO2)c(C)n1-c1ccc(Cl)cc1 (centres undefined)	7.1	.	?	87.6*
C[C@H]1CN([C@@H](C)CO)C(=O)c2cc(C3=CCCCC3)cnc2O[C@H]1CN(C)Cc1ccccc1	.	.	.	0.2
Cc1ccc(NC(=O)CCCSc2nc3ccccc3[nH]2)cc1	3.4	1.8	-4.5	.
CCOC(=O)c1cccc(-c2c(-c3ccccc3)ncc3cc(OC)c(OC)cc23)c1	2.6	-0.9	97.4*	66.8*
COc1ccccc1C1CC(c2ccc(Br)cc2)=NN1C(=O)c1cccnc1 (centres undefined)	-3.0	-9.6	-23.5	.
O=C(C[C@@H]1C[C@@H]2c3cc(NC(=O)c4ccc5c(c4)OCO5)ccc3O[C@@H]2[C@H](CO)O1)NCc1cccnc1	.	.	.	-2.1
CSc1nsc(SCC(=O)Nc2ccccc2)n1	2.2	9.2	43.4	18.7
O=C(CSc1ccc(-c2nc3ccccc3[nH]2)cn1)Nc1ccc2c(c1)OCCO2	2.7	.	146.3*	46.2*
O=C(/C=C/c1ccccc1Cl)Nc1cccc(O)c1	5.4	54.2*	53.7	.
COc1cc2c(C(=O)N3CCN(C)CC3)c(C)oc2cc1Br	-0.1	.	4.5	-8.4
Cn1c(=O)c2c(nc(Oc3ccc(-c4ccccc4)cc3)n2C)n(C)c1=O	0.4	-1.0	4.9	47.6*
Cc1ccc(-c2cn3c(n2)SCC3)cc1	5.3	65.2*	22.9	6.6
CSC(=S)N/N=C/c1ccc(N(C)C)cc1	2.5	10.1	33.0	.
SMILES	FXN GAA850 act	Wnt act	MITF act	esBAF inh
Cc1ccc2cc(CCNC(=O)c3cccs3)c(=O)[nH]c2c1C	4.1	19.4	.	59.0*
COc1ccccc1S(=O)(=O)N[C@H]1CC[C@@H](CCNC(=O)C2CCCC2)O[C@@H]1CO	.	.	.	-4.2
CCC(=O)Nc1cc2nn(-c3ccccc3)nc2cc1Cl	6.3	37.6*	6.9	36.4
COc1ccc(NC(=O)CCCc2ccccc2)cc1OC	4.3	11.2	.	64.7*
CCOc1ncccc1C(=O)Nc1cc2c(cc1Br)OCCO2	1.1	8.0	30.7	55.3*
COCc1ccc(-c2c(-c3ccc(OC)cc3)oc(=O)c3cc(OC)c(OC)cc23)cc1	3.2	27.7	110.9*	?
O=C(Nc1ccc([N+](=O)[O-])cc1)c1cccc([N+](=O)[O-])c1	-0.3	39.7*	.	-0.1
Cn1cnc(S(=O)(=O)N[C@@H]2C=C[C@H](CC(=O)NCC3CCCCC3)O[C@H]2CO)c1	.	.	.	0.8
O=Cc1ccccc1OCc1ccc2c(c1)OCO2	3.0	9.7	.	70.0*
CCCCNC(=O)CCC(=O)Nc1ccc2nc(N3CCOCC3)cc(C)c2c1	1.7	14.4	.	43.1*
O=[N+]([O-])c1cc2c(cc1/C=N/Nc1nc(Nc3ccccc3)nc(N3CCCCC3)n1)OCO2	-2.3	-4.1	.	40.0
CCC(=O)N[C@H]1CC[C@@H](CCn2cc(-c3cccc(OC)c3)nn2)O[C@H]1CO	.	.	.	-4.0
CC(=O)N[C@@H]1CC[C@H](CC(=O)NCC2CCCCC2)O[C@H]1CO	.	.	.	-2.0
COc1ccccc1NC(=O)c1ccc2nsnc2c1	4.8	25.6	90.7*	37.0
Cc1nn(-c2ccccc2)c(/N=C/c2ccc(O)cc2)c1-c1ccccc1	-0.6	.	83.4*	?
COCC(=O)Nc1ccc2c(c1)OCO2	1.3	-0.8	0.2	.
NC(=O)c1sc2nc3c(cc2c1N)CCC3	-1.1	19.0	67.6	22.3
CC(C)=CC(=O)OCc1cc([N+](=O)[O-])cc2c1OCOC2	3.0	41.1*	48.1	.
COc1ccccc1NS(=O)(=O)c1ccc(C)c(C(=O)Nc2cc(C)on2)c1	-2.8	-3.3	-1.5	-2.4
Cc1ccc(-n2nnc3ccccc3c2=O)cc1C	1.4	.	86.0*	8.4
CCn1cc(SCC(=O)N2CCOCC2)c2ccccc21	0.5	16.2	39.1	51.6*
N/C(=N\OC(=O)c1cc(Cl)ccc1Cl)c1cccnc1	3.8	.	.	51.6*
Oc1ccc(/C=C/c2ccc3cccc(O)c3n2)cc1Br	-3.5	14.5	43.7	77.4*
CCC(=O)Nc1nc(-c2ccc3c(c2)CC(C)N3S(C)(=O)=O)cs1 (centres undefined)	1.8	7.4	35.1	54.3*
CCCN1CCN(CCCNC(=O)c2ccc3nc(N4CCC(C)CC4)sc3c2)CC1	5.2	12.4	.	55.4*
SMILES	FXN GAA850 act	Wnt act	MITF act	esBAF inh
COc1ccc(-c2nc(C#N)c(NCCc3ccccc3)o2)cc1	3.3	19.1	65.9	.
Cc1ccc(N=Nc2c(N)nn3c(N)c(C#N)c(C)nc23)cc1	0.0	0.2	-39.3	-6.6
Cc1ccc(-n2c(C)cc(C(=O)COC(=O)C3=NNC(=O)CC3)c2C)cc1	-8.3	.	-3.9	-57.0
C[C@@H](NC(=O)[C@H]1[C@H](CO)[C@H]2Cn3c(cccc3=O)[C@H]2N1CC1CC1)c1ccccc1	.	.	.	0.7
COc1ccc(C2Nc3ccccc3C(=O)N2c2ccc(C)cc2)cc1Cn1nc(C)c([N+](=O)[O-])c1C (centres undefined)	6.7	15.9	89.5*	86.0*
CC(C)C(OC(=O)C1=Cc2ccccc2OC1)C(=O)NCC1CCCO1 (centres undefined)	4.9	36.1*	8.5	-12.7
CC(=O)N1N=C(c2ccccc2)CC1c1cn(C)c2ccccc12 (centres undefined)	4.6	90.4*	-6.6	31.6
CC(C)OC(=O)c1cccc(NC(=O)c2ccccc2)c1	4.4	?	82.9*	.
O=C(C[C@@H]1C[C@@H]2c3cc(NC(=O)CC4CC4)ccc3O[C@@H]2[C@H](CO)O1)NCc1cccnc1	.	.	.	-4.8
O=C(C1CCOCC1)N1C[C@H]2[C@@H](c3ccccc31)[C@@H](CO)N2C(=O)c1ccccc1	.	.	.	-5.5
O=C(Cc1ccccc1F)Nc1nc(-c2ccc(F)c(F)c2)cs1	5.2	9.1	83.2*	65.1*
O=c1oc(CCCO)cc2ccc(C#CC3(O)CCCCC3)cc12	1.7	19.7	48.4	-32.7
